Measurements as given in PubChem BioAssay (NCATS).
Results filed as inconclusive are left out. Active and inactive are the calls of the source. Calls come from the whole dose curve; as a rule, active = well fitted curve in the direction sought with a large enough effect; inconclusive = small, poorly fitted or top-dose-only effect, or another doubt; inactive = no such curve, though single readings can be large; an effect the other way counts as inactive or inconclusive.

Assays:
[1] = Cell Viability - LYMP2-004 (AID 966); note: nearly all actives have a fitted effect of over 65% in size
In short: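 Human lymphoblastoid cells (2500/well) in complete medium were treated with compounds for 24 hr at 37 C, then intracellular ATP was measured by CellTiter-Glo luminescence. AC50 values came from Hill-equation fits of concentration-response data.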

[2] = Cell Viability - LYMP2-005 (AID 967); note: series mostly up to about 92 µM
In short: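 CellTiter-Glo luminescence (cellular ATP) read-out; LYMP2-005 lymphoblastoid cells, 2500/well, 5 h pre-incubation, then 24 h compound exposure at 37 C in complete medium. Tetraoctylammonium bromide positive control; AC50 by standard Hill fit.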

[3] = Cell Viability - LYMP2-009 (AID 968); note: series mostly up to about 92 µM; nearly all actives have a fitted effect of over 55% in size
[4] = Cell Viability - LYMP2-013 (AID 970); note: series mostly up to about 92 µM; nearly all actives have a fitted effect of over 55% in size
In short: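 Human lymphoblastoid cells, 2500/well, were preincubated 5 hr at 37 C, then treated with compounds for 24 hr at 37 C in complete medium. Intracellular ATP was read by CellTiter-Glo luminescence; AC50 from Hill-equation fits of concentration-response data.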

[5] = Cell Viability - LYMP2-015 (AID 971); note: nearly all actives have a fitted effect of over 55% in size
In short: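 Human lymphoblastoid cells (2500/well) in complete medium were preincubated 5 hr at 37 C, then compound-treated 24 hr at 37 C. Intracellular ATP was read by CellTiter-Glo luminescence after 30 min at room temperature; AC50 came from Hill-equation concentration-response fits.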

[6] = Cell Viability - LYMP2-017 (AID 972); note: series mostly up to about 92 µM; nearly all actives have a fitted effect of over 55% in size
In short: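 Human lymphoblastoid cells (2500/well) were seeded in complete medium, held 5 hr at 37 C, then exposed to compounds for 24 hr at 37 C. Intracellular ATP was read by CellTiter-Glo luminescence after 30 min at room temperature, with AC50 values from Hill-equation fits.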

[7] = Cell Viability - LYMP2-019 (AID 973); note: nearly all actives have a fitted effect of over 55% in size
In short: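 Human lymphoblastoid cells were seeded at 2500 cells/well, preincubated 5 hr at 37 C, then exposed to compounds for 24 hr at 37 C in complete medium. Intracellular ATP was measured by CellTiter-Glo luminescence; AC50 from Hill fits.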

[8] = Cell Viability - LYMP2-021 (AID 974)
In short: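 Human lymphoblastoid cells (2500/well) were preincubated 5 hr at 37 C, then exposed to compounds for 24 hr at 37 C in complete medium. Intracellular ATP was read by CellTiter-Glo luminescence; AC50 came from Hill-equation fits of concentration-response data.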

[9] = Cell Viability - LYMP2-023 (AID 975)
In short: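 Human lymphoblastoid cells (2500/well) were preincubated 5 hr at 37 C, then exposed to compounds for 24 hr at 37 C in complete medium. Cellular ATP was read by CellTiter-Glo luminescence, and AC50 came from Hill-equation fits.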

[10] = Cell Viability - LYMP2-011 (AID 969); note: nearly all actives have a fitted effect of over 60% in size
In short: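 Human lymphoblastoid cells (2500/well) were plated in complete medium, preincubated 5 hr at 37 C, then exposed to compounds for 24 hr at 37 C. Intracellular ATP was read by CellTiter-Glo luminescence, and AC50 came from Hill-equation concentration-response fits.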

Measured: Potency

O=C(O)c1c(Cl)cccc1Cl
inactive: [1] | [2] | [3] | [4] | [5] | [6] | [7] | [8] | [9]

S=C([S-])NCCNC(=S)[S-].[Zn+2]
inactive: [1] | [2] | [3] | [4] | [5] | [6] | [7] | [8] | [9]

Cc1ccc(S(=O)(=O)NC2CCCCC2)cc1
inactive: [1] | [2] | [3] | [4] | [5] | [6] | [7] | [8] | [9]

O=[N+]([O-])c1c(Cl)cc(Cl)cc1Cl
inactive: [1] | [2] | [3] | [10] | [5] | [6] | [7] | [8] | [9]

NC(=O)CCCCC(N)=O
inactive: [1] | [2] | [3] | [4] | [5] | [6] | [7] | [8] | [9]

c1ccc2c(c1)ccc1ncccc12
inactive: [1] | [2] | [3] | [4] | [6] | [7] | [8] | [9]

c1ccc(Oc2ccccc2)cc1
inactive: [1] | [2] | [3] | [4] | [5] | [7] | [9]

CC(C)(c1cc(Br)c(OCC(Br)CBr)c(Br)c1)c1cc(Br)c(OCC(Br)CBr)c(Br)c1 (stereo not given)
inactive: [1] | [2] | [3] | [10] | [5] | [6] | [7] | [8] | [9]

c1ccsc1
inactive: [1] | [2] | [3] | [10] | [5] | [6] | [7] | [8] | [9]

O=[N+]([O-])c1ccc(Cl)cc1Cl
inactive: [1] | [2] | [3] | [10] | [5] | [6] | [7] | [8] | [9]

Cc1c(N)cccc1N
inactive: [1] | [2] | [3] | [4] | [5] | [6] | [7] | [8] | [9]

CCCC(Cl)CCCC(Cl)CCC(Cl)CCC(Cl)CCC(Cl)CCCC(Cl)CCC (stereo not given)
inactive: [1] | [2] | [3] | [10] | [5] | [6] | [7] | [8] | [9]

CC(C)(C)OCC1CO1 (stereo not given)
inactive: [1] | [2] | [3] | [4] | [5] | [6] | [7] | [9]

O=C(O)c1ccccc1C(=O)O
inactive: [1] | [2] | [3] | [10] | [5] | [6] | [7] | [8] | [9]

OC(CCl)CCl
inactive: [1] | [2] | [3] | [10] | [5] | [6] | [7] | [9]

CC(C)(O)C(=O)O
inactive: [1] | [2] | [3] | [10] | [5] | [6] | [7] | [8] | [9]

CC(=O)OCc1ccco1
inactive: [1] | [2] | [3] | [10] | [5] | [6] | [7] | [8] | [9]

CCOC(=O)C(C)C(C)=O (stereo not given)
inactive: [1] | [2] | [3] | [10] | [6] | [7] | [8] | [9]

O=C1OC(=O)c2cc([N+](=O)[O-])ccc21
inactive: [1] | [2] | [10] | [4] | [5] | [7] | [8] | [9]

CC(=O)OC(C)=O
inactive: [1] | [2] | [4] | [5] | [6] | [7] | [8] | [9]

COC(=O)CCCC(=O)OC
inactive: [1] | [2] | [10] | [4] | [5] | [6] | [7] | [8] | [9]

CCCC(C)CO (stereo not given)
inactive: [1] | [2] | [10] | [4] | [5] | [7] | [9]

Nc1cccc2c(=O)[nH][nH]c(=O)c12
inactive: [1] | [2] | [10] | [4] | [5] | [6] | [7] | [8] | [9]

O=C(O)c1cccc(Cl)c1Cl
inactive: [1] | [2] | [10] | [5] | [6] | [7] | [8] | [9]

CCOCCOCC
inactive: [1] | [2] | [10] | [5] | [6] | [7] | [8] | [9]

CCCCCCCCN
inactive: [1] | [2] | [10] | [4] | [5] | [6] | [7] | [8] | [9]

Cc1ccc2ncccc2c1
inactive: [1] | [2] | [10] | [4] | [5] | [6] | [7] | [9]

CC(=O)Nc1ccccc1C
inactive: [1] | [2] | [3] | [5] | [7] | [8] | [9]

O=[N+]([O-])c1ccc(CCO)cc1
inactive: [1] | [2] | [3] | [7] | [9]

CN(C)CCCNCCCN
inactive: [1] | [2] | [10] | [4] | [5] | [6] | [7] | [8] | [9]

NC(=O)/N=N/C(N)=O
inactive: [1] | [2] | [3] | [5] | [6] | [7] | [8] | [9]

C1CCOC1
inactive: [1] | [2] | [4] | [5] | [6] | [7] | [9]

CCCCC(CC)COC(=O)CCCCC(=O)OCC(CC)CCCC (stereo not given)
inactive: [1] | [2] | [4] | [5] | [6] | [7] | [8] | [9]

Nc1cccc(C(F)(F)F)c1
inactive: [1] | [2] | [10] | [4] | [5] | [6] | [7] | [9]

CC(=O)CCc1ccccc1
inactive: [1] | [2] | [10] | [4] | [5] | [6] | [7] | [9]

NC(=O)NC(N)=O
inactive: [1] | [2] | [10] | [4] | [6] | [7] | [8] | [9]

NC(=O)c1ccccc1[N+](=O)[O-]
inactive: [1] | [2] | [10] | [4] | [5] | [7] | [8] | [9]

Cc1ccc(C#N)cc1
inactive: [1] | [2] | [3] | [5] | [6] | [7] | [8] | [9]

Cc1cc(C2(c3cc(C)c(O)cc3C)OS(=O)(=O)c3ccccc32)c(C)cc1O
inactive: [1] | [2] | [3] | [4] | [6] | [8] | [9]

O=C1C=CCCC1
inactive: [1] | [2] | [10] | [4] | [5] | [6] | [7] | [8] | [9]

O=C(Cl)c1cccc([N+](=O)[O-])c1
inactive: [1] | [2] | [10] | [4] | [5] | [7] | [8] | [9]

C=C(C)C(=O)OCC(C)O (stereo not given)
inactive: [1] | [2] | [10] | [4] | [6] | [7] | [8] | [9]

Cc1ccc(N(C)C)cc1
inactive: [1] | [2] | [10] | [4] | [5] | [6] | [7] | [8] | [9]

Cc1cc(C)cc(O)c1
inactive: [1] | [2] | [10] | [4] | [5] | [6] | [7] | [8] | [9]

Cc1cc(C(=O)O)ccc1[N+](=O)[O-]
inactive: [1] | [2] | [4] | [5] | [6] | [7] | [9]

CCCCCCCCC/C=C/CC1CC(=O)OC1=O (stereo not given)
inactive: [1] | [2] | [10] | [4] | [5] | [7] | [8] | [9]

CC(C)C=O
inactive: [1] | [2] | [10] | [4] | [5] | [7] | [8] | [9]

C[C@@H]1O[C@@H](O[C@@H]2[C@@H](O)[C@H](OCCc3ccc(O)c(O)c3)O[C@H](CO[C@@H]3O[C@H](CO)[C@@H](O)[C@H](O)[C@H]3O)[C@H]2OC(=O)/C=C/c2ccc(O)c(O)c2)[C@H](O)[C@H](O)[C@H]1O
inactive: [1] | [2] | [10] | [4] | [5] | [6] | [7] | [8] | [9]

CC(C)=CCl
inactive: [1] | [2] | [10] | [4] | [5] | [7] | [8] | [9]

CCC(C)(C)C
inactive: [1] | [2] | [3] | [5] | [6] | [7] | [8] | [9]

CCC(C)(C)C(=O)O
inactive: [1] | [2] | [10] | [4] | [5] | [6] | [7] | [8] | [9]

O=C(O)c1ccccc1[N+](=O)[O-]
inactive: [1] | [2] | [10] | [4] | [5] | [6] | [7] | [8] | [9]

Cc1ccc(C)o1
inactive: [1] | [2] | [3] | [5] | [6] | [7] | [8] | [9]

O=[N+]([O-])c1cccc(C(F)(F)F)c1
inactive: [1] | [2] | [10] | [4] | [6] | [7] | [9]

CO[Si](CCCNCCC[Si](OC)(OC)OC)(OC)OC
inactive: [1] | [2] | [10] | [5] | [6] | [7] | [8] | [9]

O=[N+]([O-])c1ccc(NCCO)c(OCCO)c1
inactive: [1] | [2] | [10] | [4] | [5] | [6] | [7] | [8] | [9]

O=C1NC(=O)c2cc([N+](=O)[O-])ccc21
inactive: [1] | [2] | [10] | [4] | [5] | [6] | [7] | [8] | [9]

CCC=O
inactive: [1] | [2] | [10] | [4] | [5] | [6] | [7] | [8] | [9]

CC(=O)c1cc(C)oc1C
inactive: [1] | [3] | [10] | [4] | [5] | [6] | [7] | [8] | [9]

CCCCCCC(=O)O
inactive: [1] | [3] | [10] | [4] | [5] | [6] | [7] | [8] | [9]

[O-]/[N+](=N\O)c1ccccc1
inactive: [1] | [3] | [10] | [4] | [5] | [7] | [8] | [9]

C=C(C)C(=O)OCCCCCCCCCC
inactive: [1] | [3] | [10] | [4] | [5] | [6] | [7] | [8] | [9]
